Bioassay records from PubChem BioAssay.
V-ATPase pHluor – regulators of yeast V-ATPase proton transport | S. cerevisiae, pHLuorin cytosolic pH fluorescence | actives 0.37% (n = 350,000) | AID 504577 | response, % at 10 µM; in the data active = response mostly above about 7.3%, no sharp cut-off; inactive = mostly below about 5.4%; note: actives read high
beta cell repl – induces beta-cell replication in MIN6 cells. MIN6 cells proliferation, ATPlite luminescence, 48 h; cells starved in 0.2% serum; 100% = growth in 10% serum. proliferation, % at 10 µM. actives 0.29% (n = 330,000). AID 2380;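 active = compounds whose signal lies at least 3.5 SD above the mean of all wells on their plate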;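 note: 0% = DMSO-treated cells in low-serum medium and 100% = 10% serum control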
Cardio protect – myocardial damage modulation in H9c2 cells | H9c2 cardiomyocytes, H2O2 injury protection, ATPLite, 2 h | protection from H2O2 cell death, % at 20 µM | actives 0.63% (n = 360,000) | AID 588492;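 active = compounds giving at least 50% protection of heart cells from peroxide-induced death in the single-dose screen, raw or plate-pattern-corrected value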;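 note: 0% = DMSO wells with peroxide and 100% = DMSO wells without peroxide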
HSV augment – HSV replication enhancement; maximum fold increase; actives 0.005% (n = 220,000); HSV replication augmentation in cells, fold increase; AID 1956; in the data active = maximum fold increase above about 1.5; tested in PC3 cells
CR mimetic SO – caloric restriction mimetics inhibiting age-related superoxide in yeast | superoxide response (% of plate mean), % at 10 µM | actives 0.18% (n = 330,000) | S. cerevisiae aged cells, superoxide DHE fluorescence; hits give low values;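 active = superoxide response under a set limit, about three screen SD below normal, cut at about 65% in these data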;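 note: yeast aged for seven days with compound at 30 °C before DHE staining; 100% = average MFI of all compound-treated wells on the plate with controls excluded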
pCIP destab – lowers stability of the mouse p/CIP coactivator protein | Q05BA5 | F442A p/CIP-EGFP cells, EGFP fluorescence, 16 h | decrease of EGFP signal, % at 10 µM | actives 0.01% (n = 290,000) | AID 1984;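 active = EGFP signal decrease of at least 30% at 10 µM or well 3 SD below plate mean, unless failing retest; inactive = the rest, including hits failing retest or dose response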
Target sequence (Q05BA5 1-1403): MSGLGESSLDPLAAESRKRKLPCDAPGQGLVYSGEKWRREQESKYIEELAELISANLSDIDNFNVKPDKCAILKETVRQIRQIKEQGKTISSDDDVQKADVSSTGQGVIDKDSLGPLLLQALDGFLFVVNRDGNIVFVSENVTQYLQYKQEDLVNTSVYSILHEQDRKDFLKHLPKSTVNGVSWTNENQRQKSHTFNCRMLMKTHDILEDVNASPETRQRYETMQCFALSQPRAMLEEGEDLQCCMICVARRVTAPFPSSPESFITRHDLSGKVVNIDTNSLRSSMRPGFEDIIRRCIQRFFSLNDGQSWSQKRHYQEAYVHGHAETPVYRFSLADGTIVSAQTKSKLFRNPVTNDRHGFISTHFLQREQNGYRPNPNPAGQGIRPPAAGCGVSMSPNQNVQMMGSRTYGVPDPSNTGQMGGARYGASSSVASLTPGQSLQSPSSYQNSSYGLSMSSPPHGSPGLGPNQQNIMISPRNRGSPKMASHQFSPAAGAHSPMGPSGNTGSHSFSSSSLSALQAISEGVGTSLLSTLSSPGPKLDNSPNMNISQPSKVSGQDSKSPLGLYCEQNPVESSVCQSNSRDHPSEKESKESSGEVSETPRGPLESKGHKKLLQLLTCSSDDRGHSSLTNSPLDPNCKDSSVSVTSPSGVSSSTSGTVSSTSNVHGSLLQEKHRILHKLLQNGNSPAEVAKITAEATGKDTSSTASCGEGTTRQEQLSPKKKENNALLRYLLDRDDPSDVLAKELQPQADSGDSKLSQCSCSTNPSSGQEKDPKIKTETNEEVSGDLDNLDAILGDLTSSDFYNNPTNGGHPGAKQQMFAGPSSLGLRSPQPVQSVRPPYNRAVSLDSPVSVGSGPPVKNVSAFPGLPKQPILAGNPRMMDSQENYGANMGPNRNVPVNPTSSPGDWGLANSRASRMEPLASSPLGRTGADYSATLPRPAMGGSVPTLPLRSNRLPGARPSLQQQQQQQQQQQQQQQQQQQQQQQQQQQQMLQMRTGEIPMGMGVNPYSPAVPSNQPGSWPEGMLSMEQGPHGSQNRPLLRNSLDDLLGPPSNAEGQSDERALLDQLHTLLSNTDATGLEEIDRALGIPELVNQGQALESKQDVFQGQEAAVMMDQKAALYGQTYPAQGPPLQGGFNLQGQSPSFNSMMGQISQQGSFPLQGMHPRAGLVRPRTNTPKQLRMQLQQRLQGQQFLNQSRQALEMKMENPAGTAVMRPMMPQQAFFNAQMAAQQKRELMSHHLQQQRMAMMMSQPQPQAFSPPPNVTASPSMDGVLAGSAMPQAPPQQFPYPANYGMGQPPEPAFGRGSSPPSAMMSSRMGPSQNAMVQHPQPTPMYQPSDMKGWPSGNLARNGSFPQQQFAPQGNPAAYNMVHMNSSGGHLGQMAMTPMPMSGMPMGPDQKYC
Superoxide pick – yeast aging superoxide inhibition, cherry pick confirmation | superoxide response (% of plate), % at 10 µM | shares compounds with CR mimetic SO | S. cerevisiae aging, superoxide DHE fluorescence; hits give low values | AID 434994 | actives 1% (n = 850);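 active = superoxide signal below 65% of the plate average of sample wells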;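 note: cells aged with compound for 7 days at 30 degrees C before staining; 100% equals mean DHE fluorescence of all compound wells on the plate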
DHE fluor count – DHE fluorescence interference, counter-screen artifact; shares compounds with CR mimetic SO; S. cerevisiae BY4741, flow cytometry; hits give low values; fluorescence response, % at 10 µM; 850 tested, under 10 active; AID 435000;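 active = fluorescence response below 15%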;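 note: percent of the mean fluorescence averaged over all compound wells on the plate; lower means stronger quenching of DHE signal or ROS scavenging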
* = called active by the depositor. Only some compounds are listed: those with a hit (about 1.4% of all), similar ones and a draw of the others.

COc1ccc(C=O)cc1Oc1nc(Cl)ncc1F was read as V-ATPase pHluor -1.1, beta cell repl 1.8, Cardio protect -8.8, HSV augment inactive, CR mimetic SO 95.0 and pCIP destab -23.1.
Screening CC(C)(C)c1ccc(/C=C/C(=O)c2ccc(NC3=NCCCS3)cc2)cc1 returned V-ATPase pHluor 0.0, beta cell repl -5.8, Cardio protect -21.8, HSV augment inactive, CR mimetic SO 46.0*, pCIP destab -11.6, Superoxide pick 113.3 and DHE fluor count 121.6.
Screening O=C(O)c1cc(=O)[nH]c2ccc(S(=O)(=O)Nc3ccc(F)cc3)cc12 returned V-ATPase pHluor 2.4, beta cell repl 3.6, Cardio protect 3.3, CR mimetic SO 57.0*, pCIP destab 6.4, Superoxide pick 104.4 and DHE fluor count 115.9.
Screening CNC(=S)N1N=C(c2cccs2)CC1c1ccc(F)cc1 (configuration not stated) returned V-ATPase pHluor -1.8, beta cell repl -3.2, Cardio protect -2.1, CR mimetic SO 65.2*, pCIP destab -4.1, Superoxide pick 107.3 and DHE fluor count 94.5.
CCOc1cc(C)c(S(=O)(=O)N2CCCC2)cc1C was read as V-ATPase pHluor -0.6, beta cell repl -3.0, Cardio protect -3.3, HSV augment inactive, CR mimetic SO 64.5*, pCIP destab -1.0, Superoxide pick 88.8 and DHE fluor count 105.9.
CCOC(=O)N1CCN(Cc2nc(-c3cccc(C)c3)no2)CC1 was read as V-ATPase pHluor 0.7, beta cell repl -0.4, Cardio protect -3.5, HSV augment inactive, CR mimetic SO 64.0*, pCIP destab -7.9, Superoxide pick 110.3 and DHE fluor count 108.9.
CCC(C)(C)c1ccc(OCCCC[n+]2cccc(C)c2)c(C(C)(C)CC)c1 was read as V-ATPase pHluor 1.7, Cardio protect -10.5, HSV augment inactive, pCIP destab 1.3, Superoxide pick 120.6 and DHE fluor count 107.0.
For COc1cc(Nc2ncnc(N)n2)cc(OC)c1 the results were V-ATPase pHluor -3.1, beta cell repl -2.7, Cardio protect 1.2, HSV augment inactive, CR mimetic SO 59.4*, pCIP destab -1.5, Superoxide pick 104.8 and DHE fluor count 109.8.
COc1ccc(Cl)cc1C(=O)NCc1cnn(C)c1C was read as V-ATPase pHluor 3.4, beta cell repl -1.3, Cardio protect 6.8, HSV augment inactive, CR mimetic SO 65.0*, pCIP destab -9.3, Superoxide pick 106.5 and DHE fluor count 100.5.
Screening O=C(/C=C/c1ccccc1[N+](=O)[O-])NCc1ccccc1Cl returned V-ATPase pHluor -3.1, beta cell repl 1.9, Cardio protect -9.5, HSV augment inactive, CR mimetic SO 64.2*, pCIP destab -6.9, Superoxide pick 116.3 and DHE fluor count 104.5.
Screening O=C(NNS(=O)(=O)c1ccccc1[N+](=O)[O-])c1cc2ccccc2cc1O returned V-ATPase pHluor -3.6, beta cell repl 0.2, Cardio protect 5.3, CR mimetic SO 125.0 and pCIP destab 0.4.
`Cc1ccc2nsnc2c1S(=O)(=O)N(Cc1ccco1)Cc1cc2ccc(C)c(C)c2[nH]c1=O` gave V-ATPase pHluor 1.2, Cardio protect 26.9, HSV augment inactive and pCIP destab -5.5.
Screening CCOc1cccc(/C=C/c2ccc3cccc(O)c3n2)c1OC returned V-ATPase pHluor -0.1, beta cell repl -6.4, Cardio protect 23.6, CR mimetic SO 41.6*, pCIP destab -1.2, Superoxide pick 101.4 and DHE fluor count 94.5.
CCOC(=O)CNC(=O)CSc1nnc(Cn2cnc3ccccc32)n1C was read as V-ATPase pHluor 3.0, beta cell repl -3.3, Cardio protect 7.5, HSV augment inactive, CR mimetic SO 97.1 and pCIP destab -3.6.
CCOC(=O)N1CCN(C(=O)CSc2nc3c(cnn3-c3ccc(Cl)cc3)c(=O)[nH]2)CC1 was read as V-ATPase pHluor 1.1, beta cell repl -1.4, Cardio protect 11.5, HSV augment inactive, CR mimetic SO 78.9 and pCIP destab -19.0.
